Most compounds without a hit are left out; they make up all but 1.6% or so of the library.
NPR1 activator: GC-A (human) enzyme activation | activation, % at 10 µM | 370,000 tested, 0.14% active | HEK293 GC-A cells, cGMP TR-FRET, EC30 ANP; 0% at EC30 ANP, 100% saturating ANP | P16066; in the data active = activation above about 40%
NR1D1 modulator: modulators of human Rev-erb alpha DNA binding | P20393 | AID 1259318 | Rev-erbα–FITC-DNA binding, fluorescence polarization, 90 min | activity, % at 10 µM | 370,000 tested, 0.79% active;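 active = activity above about 14%, limit read from the data; passing the limit was not always enough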;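 note: 0% = DMSO wells with 35 nM protein and 100% = DMSO wells with 750 nM protein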
V-ATPase pH: alters yeast V-ATPase proton transport. S. cerevisiae, pHLuorin cytosolic pH fluorescence. response, % at 10 µM. 350,000 tested, 0.37% active. AID 504577; in the data active = response mostly above about 7.3%, no sharp cut-off; inactive = mostly below about 5.4%; note: actives read high
PG9 binder: PG9 antibody binding by small molecule; inhibition, % at 6.7 µM; TR-FRET gp120-PG9 antibody binding; 360,000 tested, 0.43% active; AID 624416; in the data active = inhibition above about 8.5%
GC-B act: GC-B (human) receptor activation; P20594; AID 1920062; activation, % at 10 µM; HEK293-GC-B cells, CNP EC30, cGMP TR-FRET; 0% at EC30 CNP, 100% saturating CNP; 370,000 tested, 0.11% active;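 active = activation at 10 µM reaching about 35% in either raw or pattern-adjusted values, limit read from the data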
Rev-erbA confirm: Rev-erb alpha (human) modulation, hit confirmation; shares compounds with NR1D1 modulator; Rev-erb alpha FITC-DNA binding, fluorescence polarization, 90 min; activation, % at 25 µM; 3,000 tested, 61% active; AID 1259319;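 active = activation at or above a set limit, or at least 3 SD above the negative control mean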;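 note: 0% = 35 nM protein with DMSO and 100% = 750 nM protein high control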
RORg DNA counter: counter-screen for Rev-erb alpha modulators: RORgamma DNA binding; IC50, µM; shares compounds with NR1D1 modulator; purified RORgamma protein-FITC-DNA binding, fluorescence polarization; 910 tested, 8% active; AID 1259320;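 active = Compounds whose fitted half-maximal concentration for disrupting protein-DNA binding is below 10 micromolar; the record names Rev-erb in its text, so the target is in doubt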
An asterisk follows results filed as active.

For COc1ccccc1Oc1ccc2c(c1)C(=O)N(c1ccc(C)cc1)C2=O the results were NPR1 activator -8, NR1D1 modulator 28*, V-ATPase pH 2, PG9 binder 1, GC-B act -8 and Rev-erbA confirm 31*.
CCCNC(=O)C[C@H]1CC[C@H]2[C@@H](COc3ccc(NC(=O)c4cncs4)cc3C(=O)N2C)O1 was read as NPR1 activator 1, NR1D1 modulator 25 and GC-B act 6.
`COC(=O)[C@@]12CCCCC=C1N(CCc1ccc(Cl)cc1)C(=O)[C@H]2CC(=O)NCCc1ccccc1OC` gave NPR1 activator 1, NR1D1 modulator 8 and GC-B act 1.
`COc1ccc(C(=O)N=C2SC3CS(=O)(=O)CC3N2c2ccc(N(C)C)cc2)cc1OC` (stereo unspecified) gave NPR1 activator 10, NR1D1 modulator 53*, V-ATPase pH -1, PG9 binder -2, GC-B act 3 and Rev-erbA confirm 12.
CCOc1ncccc1C(=O)Nc1ccc(C(=O)Nc2ccc(OC)cc2)cc1 was read as NPR1 activator 11, NR1D1 modulator 21*, V-ATPase pH 2, PG9 binder 4, GC-B act 7 and Rev-erbA confirm 14.
For O=C(CSc1nnc(SCc2cccc3ccccc23)s1)c1ccc(F)cc1 the results were NPR1 activator 1, NR1D1 modulator -8 and GC-B act -7.
For C=C(C)CSc1nc(N)c2c(C)c(C)sc2n1 the results were NPR1 activator 2, NR1D1 modulator 26*, V-ATPase pH -2, PG9 binder 1, GC-B act -5 and Rev-erbA confirm 26*.
`Cc1oc2c(cc(NS(=O)(=O)c3ccc(C(C)C)cc3)c3ccccc32)c1C(=O)O` gave NPR1 activator 2, NR1D1 modulator -4, V-ATPase pH -2, PG9 binder -3 and GC-B act -1.
CC1(C)O[C@@H]2CC3C4CCC5=CC(=O)C=C[C@]5(C)[C@@]4(F)[C@@H](O)C[C@]3(C)[C@]2(C(=O)CO)O1 (stereo partly specified) was read as NR1D1 modulator 0.
For CCC(C)OC(=O)c1cc(C)nc2c(Br)cc(Br)cc12 (stereo unspecified) the results were NPR1 activator 2, NR1D1 modulator 46*, V-ATPase pH -4, PG9 binder 4, GC-B act -6, Rev-erbA confirm 46* and RORg DNA counter >40.
For COc1ccccc1NC1CCCCC1NS(=O)(=O)c1ccc(C)cc1 (stereo unspecified) the results were NPR1 activator -6, NR1D1 modulator 4, V-ATPase pH -1, PG9 binder -1 and GC-B act -3.
Screening O=C(CSc1nnc(-c2ccc3c(c2)OCO3)n1-c1ccccc1)c1ccccc1 returned NPR1 activator -4, NR1D1 modulator 25*, V-ATPase pH 0, PG9 binder -1, GC-B act 4 and Rev-erbA confirm 18*.
COc1ccc(-c2ccc(-c3noc(-c4cccc(OC)c4)n3)c(OC)n2)cc1 was read as NPR1 activator -3, NR1D1 modulator 52*, V-ATPase pH -1, PG9 binder -1, GC-B act -2 and Rev-erbA confirm 0.
Screening CC1(C)Cc2nc3sc4c(OCc5ccccc5)ncnc4c3cc2CO1 returned NPR1 activator 16, NR1D1 modulator 38*, V-ATPase pH -3, PG9 binder -2, GC-B act 9 and Rev-erbA confirm 20*.
CCCCCCn1cc(C(=O)O)c(=O)c2cc(F)c(N3CCN(C(=O)OCC)CC3)cc21 was read as NPR1 activator 3, NR1D1 modulator 31*, V-ATPase pH -1, PG9 binder 1, GC-B act 8 and Rev-erbA confirm 6.
For CCC(C)[C@@H](C(=O)OC)N(Cc1cn(Cc2ccccc2)nn1)S(=O)(=O)c1ccccc1Br (stereo partly specified) the results were NPR1 activator -2, NR1D1 modulator 4 and GC-B act 4.
`CC(=O)Nc1ccc(NC(=O)CSc2nc3ccccc3nc2N2CCC(C)CC2)cc1` gave NPR1 activator -6, NR1D1 modulator 45*, V-ATPase pH 0, PG9 binder -2, GC-B act -4 and Rev-erbA confirm 21*.
CCOC(=O)c1c(SCC(=O)Nc2nccs2)nc(C)c(C)c1C was read as NPR1 activator 1, NR1D1 modulator -1, V-ATPase pH -9, PG9 binder 0 and GC-B act -2.
For Cc1ccc(-c2cc(C(F)F)nc3sc4c(=O)[nH]cnc4c23)cc1 the results were NPR1 activator 4, NR1D1 modulator 107*, PG9 binder 3, GC-B act -11, Rev-erbA confirm 113* and RORg DNA counter >40.
CN1CCN(Cc2nc(N)nc(Nc3ccc4c(c3)OCCO4)n2)CC1 was read as NPR1 activator 5, NR1D1 modulator 2, V-ATPase pH -5, PG9 binder 1 and GC-B act 6.
`COc1ccc(/C(O)=C2/C(=O)C(=O)N(CC3CCCO3)C2c2ccc(O)c(OC)c2)cc1` (stereo unspecified) gave NPR1 activator 0, NR1D1 modulator 4, V-ATPase pH -1, PG9 binder -4 and GC-B act -5.
Screening CCCOc1ccc(/C(CC)=N/NC(=O)C2(C)CC2(Br)Br)cc1 (stereo unspecified) returned NPR1 activator 1, NR1D1 modulator 34*, V-ATPase pH 1, PG9 binder -1, GC-B act -7, Rev-erbA confirm 47* and RORg DNA counter >40.
For CC(C)c1ccc(NC(=O)CSc2nc(-c3ccccc3F)nc3nc[nH]c23)cc1 the results were NPR1 activator -1, NR1D1 modulator 34*, V-ATPase pH -1, PG9 binder -2, GC-B act -5 and Rev-erbA confirm 18*.
Screening O=C1CN(c2nc(-c3ccccc3)c3ccccc3n2)c2ccccc2N1 returned NPR1 activator -22, NR1D1 modulator 34*, V-ATPase pH 1, PG9 binder 1, GC-B act -9 and Rev-erbA confirm 15.
`N#CCSc1nc(-c2ccccc2)c2cc(Cl)ccc2n1` gave NPR1 activator 5, NR1D1 modulator 21*, V-ATPase pH -3, PG9 binder 0, GC-B act 5 and Rev-erbA confirm 10.
`CCCCCCNC(=O)OC12CN(C(=O)OC(C)C)N(C(=O)OC(C)C)CC1(O)CN(S(=O)(=O)c1ccc(C)cc1)C2` (stereo unspecified) gave NPR1 activator 0, NR1D1 modulator 15*, V-ATPase pH 1, PG9 binder 0, GC-B act 8 and Rev-erbA confirm 0.
CCSc1nnc(NC(=O)CSc2nc3c(cc2C#N)CCCC3)s1 was read as NPR1 activator 0, NR1D1 modulator 34*, V-ATPase pH 1, PG9 binder 0, GC-B act -3 and Rev-erbA confirm 19*.
